Broadly, the inhibition is the change of the read-out against control, counted positive when it falls.
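Note: mean inhibition of MST4 kinase activity, reported from the GSK PKIS inhibitor-set screening panel.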

This experiment deals with Serine/threonine-protein kinase 26 (Homo sapiens) (UniProt Q9P289). The conditions noted are these: at 1 µM.
Chain of Serine/threonine-protein kinase 26 (Homo sapiens) (Q9P289 2-416 limits assumed): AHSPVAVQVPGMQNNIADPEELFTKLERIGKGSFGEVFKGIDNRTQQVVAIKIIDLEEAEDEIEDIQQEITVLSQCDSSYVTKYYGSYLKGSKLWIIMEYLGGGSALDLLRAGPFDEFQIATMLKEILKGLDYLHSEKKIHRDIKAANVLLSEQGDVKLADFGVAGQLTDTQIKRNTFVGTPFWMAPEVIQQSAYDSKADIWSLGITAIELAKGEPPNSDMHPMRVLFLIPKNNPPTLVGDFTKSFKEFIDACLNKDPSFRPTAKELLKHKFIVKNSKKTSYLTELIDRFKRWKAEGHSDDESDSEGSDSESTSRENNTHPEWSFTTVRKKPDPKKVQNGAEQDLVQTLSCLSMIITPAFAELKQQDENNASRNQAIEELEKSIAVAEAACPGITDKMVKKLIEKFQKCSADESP
Take `c1ccc(COc2ccc(Nc3ncnc4ccc(-c5ccco5)cc34)cc2)cc1`: the inhibition was found to be 1.35%.
As for `COc1ccc2c(-c3ccnc(Nc4cccc(OC(F)(F)F)c4)n3)cnn2n1`, the inhibition was -3.1%.
`CN1CCC(n2cnc(-c3ccc(F)cc3)c2-c2ccnc(N)n2)CC1`: the inhibition was found to be 1.62%.
As to `COc1ccc(-c2cc(-c3c[nH]nc3-c3ccccn3)ccn2)cc1`, the inhibition was -0.46%.
Consider `Cc1cccc(Nc2ncc(-c3ccccc3)o2)c1`, for which the inhibition amounted to 1.87%.
With `COC(=O)c1sc(-n2cnc3cc(OC)c(OC)cc32)cc1OCc1ccccc1C(F)(F)F` the figure was 0.54%; with `N#Cc1c(NC(=O)CN2CCOCC2)sc2c1CCCC2`, -0.59%; with `COc1ccc(-c2cc3c(N)ncnc3o2)cc1`, 0.97%.
With `N#Cc1c(NC(=O)c2ccc(F)cc2)sc2c1CCCC2` the figure was 2.43%.
The same measure for `Cc1ccc2c(-c3ccnc(Nc4ccccc4)n3)c(-c3ccc(F)cc3)nn2n1`: 0%.
Turning to `CNC(=O)c1cc(-c2ccc(F)cc2)cc(-c2ccc(S(=O)(=O)N3CCCC3)cc2)c1N`, the inhibition was -1.61%.
With `Cc1ccc(O)cc1Nc1ccnc2cc(-c3ccccn3)ccc12` the figure was -0.53%; with `CCc1nn2ncccc2c1-c1ccnc(NC2CC2)n1`, 1.56%.
With `CCCN1CCC(c2ccc(Nc3nc(Nc4cc(F)ccc4C(N)=O)c4cc[nH]c4n3)c(OC)c2)CC1` the figure was 0.06%.
On to `Fc1ccc(-c2nn3ccccc3c2-c2ccncc2)cc1`, for which the inhibition was found to be 2.42%.
In the case of `O=C(O[C@H]1CN[C@H](C#Cc2cc3ncnc(Nc4ccc(Cc5ccccc5)cc4)c3s2)C1)N1CCOCC1`, the inhibition was -0.68%.
For the molecule `COc1ccc(-c2nn3ncccc3c2-c2ccnc(Nc3ccc4c(c3)OCCO4)n2)cc1`, the inhibition is 0.26%.
With `CN(C)CCOc1ccc(-c2nc(-c3ccncc3)c(-c3ccc4c(c3)CC/C4=N\O)[nH]2)cc1` the figure was -0.6%; with `CCN1CCC(CC(=O)Nc2n[nH]c3nnc(-c4cccc(F)c4F)cc23)CC1`, 1.9%.
The same measure for `COc1cccc(-c2c[nH]c3c(N/N=C/c4ccncc4)ncnc23)c1`: 20.3%; for `Fc1ccc(-c2nn3ncccc3c2-c2ccnc(Nc3ccc4c(c3)OCCO4)n2)cc1`: 7.97%.
With `COc1cc(Nc2nccc(Nc3ccc4c(C)n[nH]c4c3)n2)cc(OC)c1OC` the figure was 3%; with `CC(C)COC(=O)c1ccc2c(c1)/C(=C/Nc1ccc(S(N)(=O)=O)cc1)C(=O)N2`, 10.7%.
For the molecule `NS(=O)(=O)c1ccc(N/N=C2\C(=O)Nc3ccc4ncccc4c32)cc1`, the inhibition was 72.5%.
With `COc1cc(N2CCN(C(C)C)CC2)ccc1Nc1nc(Nc2ccc(F)cc2C(N)=O)c2cc[nH]c2n1` the figure was 2.73%.
With `CCn1c(-c2nonc2N)nc2c(C#CC(C)(C)O)ncc(OC3CCNCC3)c21` the figure was 4.19%.
Regarding `CNC(=O)c1cccc(C#Cc2cncnc2Nc2ccc(OCc3cccc(F)c3)c(Cl)c2)c1`, the inhibition turned out to be 4.41%.
Take `Fc1cccc(COc2ccc(Nc3ncnc4sc(-c5ccco5)cc34)cc2Cl)c1`: the inhibition was determined as 3.25%.
With `c1ccc(-c2nc3n(c2-c2ccc4c(c2)OCO4)CCC3)nc1` the figure was -1.91%; with `O=S(=O)(CCNCc1ccc(-c2ccc3ncnc(Nc4ccc(OCc5cccc(F)c5)c(Cl)c4)c3c2)o1)c1ccccc1`, -0.49%.
For the molecule `COc1cc(/C=N/Nc2ncnc3[nH]ncc23)ccc1O`, the inhibition worked out at 5.4%.
In the case of `CS(=O)(=O)CCNCc1coc(-c2ccc3ncnc(Nc4ccc(OCc5ccccc5)cc4)c3c2)c1`, the inhibition stood at 2.64%.
The same measure for `COc1cc2c(cc1Nc1nc(Nc3ccsc3C(N)=O)c3cc[nH]c3n1)N(C(=O)CN(C)C)CCC2(C)C`: 0.56%.

Source of the values: ChEMBL document CHEMBL1961873, “Compounds: GSK PKIS; Assays: Nanosyn kinase panel” (2012).
